A549 tox – Nrf2 qHTS screen for inhibitors: counterscreen for cytotoxicity; A549 ARE-Fluc cells, CellTiter-Fluor viability, 18-24 h; 0.16% of 390,000 active; AID 504648, 2011; Potency, µM (doses to about 46 µM), without a hit: at the highest dose activity change, negative = cytotoxicity, hits mostly inhibitors; further: on the % scale 0 is the no-effect control and ±100 the full control effect
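A549 ARE_Fluc cells in 5% FBS OPTI-MEM were exposed to compounds in concentration-response for 18-24 h at 37 deg C. Viability was read by CellTiter-Fluor fluorescence (Ex 405/Em 525) after 30 min, before the luciferase read.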
ELG1 repair inh – qHTS screen for small molecules that inhibit ELG1-dependent DNA repair in human embryonic kidney (HEK293T) cells expressing luciferase-tagged ELG1; HEK293T ELG1-luciferase reporter, luminescence, 16 h; DNA damage induced by 5-fluorouridine; Potency, µM (titrated, usually from 46.1 µM), for the others: top-dose activity change, negative = inhibition, actives largely listed as inhibitors; 2.3% of 330,000 active; AID 504467, 2011; further: on the % scale 0 is the no-effect control and ±100 the full control effect; nearly all actives have a fitted effect of over 55% in size
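Quantitative HTS, concentration-response format. 2,000 cells/well co-treated with 5-fluorouridine and compound, 16 hr in 5% CO2 at 37 °C; ONE-Glo luminescence read after 30 min.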
Nrf2 inh – Nrf2 qHTS screen for inhibitors; Potency, µM (highest dose often 46 µM), without a hit: at the highest dose activity change, negative = inhibition, most hits filed as inhibitors; AID 504444, 2011; 2.1% of 360,000 active; A549 ARE-Fluc reporter, luciferase luminescence, 18-24 h; further: on the % scale 0 is the no-effect control and ±100 the full control effect; nearly all actives have a fitted effect of over 60% in size
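Nrf2 function is reported as luminescence of an ARE-controlled luciferase in A549 cells. Compounds were tested at several concentrations, and a CellTiter-Fluor read on the same wells flagged cytotoxicity.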
Nrf2 activator – qHTS of Nrf2 Activators | Potency, µM (series often up to 46.1 µM), for the others: at the top dose activation, usual class: activators | 0.31% of 410,000 active | AREc32 ARE-luciferase reporter (MCF7-derived line), luminescence, 24 h; further: % of control where 0% means no effect; nearly all actives have a fitted effect of over 65% in size
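Nrf2 activation is followed as ARE-luciferase induction in the AREc32 line after one day of compound treatment; luminescence is read with Steady-Glo.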
IDH1 R132H inh – qHTS for Inhibitors of mutant isocitrate dehydrogenase 1 (IDH1): qHTS. IDH1-R132H enzyme, NADPH consumption, diaphorase/resazurin fluorescence. 0.093% of 390,000 active. AID 602179, 2012. Potency, µM (highest dose often 76.6 µM), for inactives: top-dose activity change, negative = inhibition, hits mostly inhibitors. Isocitrate dehydrogenase [NADP] cytoplasmic (Homo sapiens), O75874; further: on the % scale 0 is the no-effect control and ±100 the full control effect; nearly all actives have a fitted effect of over 65% in size
Target sequence (O75874 whole entry R132H, stated change not applied): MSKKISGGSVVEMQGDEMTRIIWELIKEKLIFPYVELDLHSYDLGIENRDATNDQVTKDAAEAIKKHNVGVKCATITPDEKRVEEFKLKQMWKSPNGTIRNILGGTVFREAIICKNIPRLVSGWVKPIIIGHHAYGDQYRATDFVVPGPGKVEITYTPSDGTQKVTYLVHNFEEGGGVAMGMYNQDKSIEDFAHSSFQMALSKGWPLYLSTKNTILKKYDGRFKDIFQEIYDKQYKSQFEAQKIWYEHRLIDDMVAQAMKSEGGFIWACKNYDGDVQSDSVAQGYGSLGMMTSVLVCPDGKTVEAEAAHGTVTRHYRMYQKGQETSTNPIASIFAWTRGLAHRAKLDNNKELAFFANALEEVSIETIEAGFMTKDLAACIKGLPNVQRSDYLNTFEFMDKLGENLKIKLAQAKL
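IDH1-R132H (0.5 ug/mL dispensed) in pH 7.5 Tris buffer was preincubated 30 min with compound, then given a substrate mix of 0.016 mM NADPH and 2 mM alpha-KG for 80 min at room temperature; remaining NADPH was read by diaphorase/resazurin fluorescence.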
Active calls of the source: *. Rows were chosen to be rich in hits. Some 3.8% of all compounds tested hit in one or more screens of this group. The call rests on the fitted dose curve; in most records, active means well fitted curve in the direction sought with a large enough effect; inconclusive means small, poorly fitted or top-dose-only effect, or another doubt; inactive means no such curve, though single readings can be large; an effect the other way counts as inactive or inconclusive. Potency means the concentration at half of the fitted maximal effect.

`CN1C(=O)C2(OCC(COc3ccc(Cl)cc3)O2)c2ccccc21` (stereo not drawn) gave A549 tox -10%, ELG1 repair inh -20%, Nrf2 inh 18µM*, Nrf2 activator 1% and IDH1 R132H inh 0%.
`CCc1ccc(Nc2n[n+](-c3ccccc3)c(-c3ccc(N(CC)CC)cc3)s2)cc1` gave A549 tox inconclusive, ELG1 repair inh -3%, Nrf2 inh inconclusive, Nrf2 activator 8% and IDH1 R132H inh -16%.
For CC(=O)NC(CC(=O)Nc1nc(-c2ccc(N(C)S(C)(=O)=O)cc2)cs1)c1ccccc1 (stereo not drawn) the results were A549 tox -24%, ELG1 repair inh inconclusive, Nrf2 inh 21µM*, Nrf2 activator 4% and IDH1 R132H inh 7%.
For COC(=O)[C@H](CC(C)C)NCc1cccc(CN[C@@H](CC(C)C)C(=O)OC)c1 the results were A549 tox -3%, ELG1 repair inh 12%, Nrf2 inh -1%, Nrf2 activator 3% and IDH1 R132H inh 8%.
Screening Cc1onc(-c2ccccc2Cl)c1C(=O)N1CCCCC1 returned A549 tox 3%, ELG1 repair inh 0%, Nrf2 inh 5%, Nrf2 activator 0% and IDH1 R132H inh -3%.
COc1ccccc1CN(Cc1nc2ccccc2c(=O)[nH]1)S(=O)(=O)c1ccc(C)cc1 was read as A549 tox 0%, ELG1 repair inh 23µM*, Nrf2 inh 1%, Nrf2 activator 2% and IDH1 R132H inh -3%.
Cc1cccc(NC(=O)CSc2nc3ccc(N4C(=O)c5ccccc5C4=O)cc3s2)c1C was read as A549 tox inconclusive, ELG1 repair inh -3%, Nrf2 inh 21µM*, Nrf2 activator 0% and IDH1 R132H inh 0%.
CCCN1C(C(=O)c2ccccc2)=C(OC(=O)C(C)(C)C)c2ccccc2S1(=O)=O was read as A549 tox inconclusive, Nrf2 inh inconclusive, Nrf2 activator -3% and IDH1 R132H inh 11%.
For CCCCCCCCCCn1ccc(=N)cc1 the results were A549 tox -28%, ELG1 repair inh inconclusive, Nrf2 inh 15µM*, Nrf2 activator 2% and IDH1 R132H inh 1%.
Cc1c(Cl)cccc1NC(=O)c1ncn(-c2ccccc2)n1 was read as A549 tox -1%, Nrf2 inh inconclusive, Nrf2 activator 6% and IDH1 R132H inh -4%.
`CCOC(=O)C1CCN(C(=O)c2sc3nc(C)nc(N4CCC(C)CC4)c3c2C)CC1` gave A549 tox 1%, ELG1 repair inh 23µM*, Nrf2 inh 8%, Nrf2 activator 0% and IDH1 R132H inh 6%.
O=C(Nc1ccc2oc(-c3cccnc3)nc2c1)c1ccc(-c2ccccc2OC(F)(F)F)o1 was read as A549 tox -2%, Nrf2 inh 0.65µM*, Nrf2 activator 5% and IDH1 R132H inh -8%.
`Cc1cc[n+](C2=C([O-])c3ccccc3C(=O)/C2=N\S(=O)(=O)c2cccs2)cc1C` gave A549 tox 1%, ELG1 repair inh 23µM*, Nrf2 inh inconclusive, Nrf2 activator 0% and IDH1 R132H inh -9%.
For O=C(CCCCn1c(=O)c2ccccc2n(Cc2ccccc2Cl)c1=O)NCc1ccc2c(c1)OCO2 the results were A549 tox -2%, Nrf2 inh 2%, Nrf2 activator 0% and IDH1 R132H inh 3%.
For COCCn1c(=S)[nH]c2cc(C(=O)N3CCN(Cc4ccccc4)CC3)ccc2c1=O the results were A549 tox 0% and Nrf2 inh 11%.
For Cc1cc(C)c(NC(=S)NCCCSC2CCCCC2)c(C)c1 the results were A549 tox -3%, ELG1 repair inh inconclusive, Nrf2 inh 21µM*, Nrf2 activator -1% and IDH1 R132H inh -2%.
`CCn1ccc2cc(S(=O)(=O)N3CCC(C(=O)NCC(C)c4ccccc4)CC3)ccc21` (stereo not drawn) gave A549 tox -3%, Nrf2 activator 3% and IDH1 R132H inh 2%.
`COc1cc(/C=C/C(=O)c2ccc(NS(=O)(=O)c3ccc(C)cc3)cc2)cc(OC)c1O` gave A549 tox inconclusive, ELG1 repair inh 10µM*, Nrf2 inh 23µM*, Nrf2 activator inconclusive and IDH1 R132H inh 0%.
Cc1nc(SCC(=O)N2CCOCC2)c2c3c(sc2n1)CCC3 was read as A549 tox -4%, ELG1 repair inh 21µM*, Nrf2 inh inconclusive, Nrf2 activator 0% and IDH1 R132H inh 9%.
`c1ccc(CN(CC2=NCCN2)c2ccccc2)cc1` gave A549 tox 2%, ELG1 repair inh 2%, Nrf2 inh -2%, Nrf2 activator -1% and IDH1 R132H inh 29%.
Screening COc1ccc(-c2noc(N3CCC(C(=O)Nc4ccc(F)cc4F)CC3)n2)cc1 returned A549 tox -15%, ELG1 repair inh -14%, Nrf2 inh -21%, Nrf2 activator 0% and IDH1 R132H inh -4%.
CC1(C)CC2CC(C)(CN2C(=O)NC(=O)c2ccccc2)C1 (stereo not drawn) was read as A549 tox -4%, ELG1 repair inh 5%, Nrf2 inh -2%, Nrf2 activator 0% and IDH1 R132H inh 1%.
Screening O=C(CCCn1c(=S)[nH]c2cc3c(cc2c1=O)OCO3)N1CCN(c2ccc(F)cc2)CC1 returned A549 tox -16%, ELG1 repair inh 16µM*, Nrf2 inh inconclusive, Nrf2 activator 0% and IDH1 R132H inh 3%.
For CCn1cc([N+](=O)[O-])c(C(=O)Nc2ccn(Cc3ccccc3)n2)n1 the results were A549 tox -2%, ELG1 repair inh -8%, Nrf2 inh 2%, Nrf2 activator 0% and IDH1 R132H inh 1%.
For O=C(CCc1ccccn1)NC1CCCc2c1cnn2-c1ccc(F)cc1F (stereo not drawn) the results were A549 tox -13%, ELG1 repair inh inconclusive, Nrf2 inh -3%, Nrf2 activator 0% and IDH1 R132H inh 3%.
`CCc1ccc(NC(=O)CSc2nc(N)c(NC(=O)c3ccc(F)c(F)c3)c(=O)[nH]2)cc1` gave A549 tox 1%, ELG1 repair inh -2%, Nrf2 inh -18%, Nrf2 activator -1% and IDH1 R132H inh -4%.
Screening COc1ccc(OC)c(-c2cc(C(=O)Nc3c(C)nn(Cc4ccc(C)cc4)c3C)no2)c1 returned A549 tox 1%, Nrf2 inh 6%, Nrf2 activator 0% and IDH1 R132H inh -16%.

Source: PubChem
